In assay [1] the test system is DLD1. Kind of assay: cell viability (CellTiter-Glo) relative to plate median (fraction of plate median); higher = more viable cells. As to conditions: 5 µM; treatment time 24 h; reporter: 7TFP. In short, it runs like this: (§1)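 On parallel plates, a Tecan F500 reader recorded either firefly luciferase or CellTiterGlo luminescence. The plates held colorectal cancer cells stably transduced with lentiviral TCF/Wnt firefly luciferase reporters (7TFP or TCF4/Wnt), seeded in 384-well format and treated 24 h later with library compounds at a final 5 µM for 24 h. Per-well signals were normalised to the plate median (webcellHTS2, additive, no log transformation), and two independent replicates were averaged.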

Assay [2] concerns HCT116. The assay is described as above. The following applies: 5 µM; treatment time 24 h; reporter: TCF4/Wnt. In short, it runs like this: as §1
Assay [3] concerns SW480. Described as above. The following applies: 5 µM; treatment time 24 h; reporter: 7TFP. In short, it runs like this: as §1
Assay [4] has as its system DLD1. The assay is described as follows: TCF/Wnt firefly luciferase reporter signal relative to plate median (fraction of plate median); higher = higher Wnt reporter signal. The following applies: 5 µM; treatment time 24 h; reporter: 7TFP. In short, it runs like this: as §1
On the technique in general: A reporter such as luciferase makes a cellular process visible.

In assay [5] the test system is SW480. The assay is described as above. The following applies: 5 µM; treatment time 24 h; reporter: 7TFP. In short, it runs like this:
as §1

± gives the standard deviation of the averaged measurements.

Take `CC(=O)OC1CCC23CC1(C)CCC2C(C)(C)CC3OC(C)=O` (stereo not given): the cell viability is 0.999 ± 0.044 in assay [1], 1.09 ± 0.021 in assay [2] and 1.02 ± 0.042 in assay [3]. The results for the “TCF/Wnt firefly luciferase reporter signal” value in assay [4] and in assay [5] were 1.03 ± 0.014 and 0.93 ± 0.04, respectively.
The corresponding values for `CN(C)C(=O)Nc1ccc(Cl)c(Cl)c1` are 0.959 ± 0.035, 0.989 ± 0.016, 0.966 ± 0.042, 1.14 ± 0.099 and 1.15 ± 0.078.
With `O=C(CCCN1CCC(O)(c2ccc(Cl)cc2)CC1)c1ccc(F)cc1`, the cell viability came to 1 ± 0.021 in assay [1], 1.075 ± 0.0071 in assay [2] and 0.995 ± 0.078 in assay [3]. Besides, the “TCF/Wnt firefly luciferase reporter signal” value in assay [4] was determined as 1.08 ± 0.035; in assay [5], 1.05 ± 0.064.
As for `CCC(O)CC1CCC(C(C)C(=O)OC(C)CC2CCC(C(C)C(=O)O)O2)O1` (stereo not given) [Bonactin], the cell viability in assay [1] was determined as 0.944 ± 0.027; in assay [2] it was 0.941 ± 0.11; in assay [3], 0.974 ± 0.0014. Further, the “TCF/Wnt firefly luciferase reporter signal” value in assay [4] came to 0.962 ± 0.054; in assay [5], 0.87 ± 0.12.
For the compound `C[C@]12C=CC(=O)C=C1CC[C@@H]1[C@@H]2C(=O)C[C@@]2(C)[C@H]1CC[C@]2(O)C(=O)CO`, the cell viability in assay [1] stood at 1 ± 0.085; in assay [2], 1.125 ± 0.0071; in assay [3], 1.07 ± 0.057. Moreover, the “TCF/Wnt firefly luciferase reporter signal” value in assay [4] was 1.035 ± 0.0071; in assay [5], 0.91 ± 0.17.
Turning to `O=c1cc(-c2ccc(O)cc2)oc2ccc(O)cc12`, the cell viability in assay [1] was determined as 1.11 ± 0.11; in assay [2], 1.1 ± 0.099; in assay [3], 1.035 ± 0.0071. Besides, the entries for the “TCF/Wnt firefly luciferase reporter signal” value in assay [4] and in assay [5] were 1.03 ± 0.11 and 1.125 ± 0.0071, respectively.
As to `Oc1c(Cl)cc(Cl)cc1Sc1cc(Cl)cc(Cl)c1O`, the cell viability in assay [1] stood at 1.03 ± 0.058; in assay [2] it was 1.01 ± 0.022; in assay [3] it was 0.99 ± 0.043. In addition, the entries for the “TCF/Wnt firefly luciferase reporter signal” value in assay [4] and in assay [5] were 0.979 ± 0.059 and 0.959 ± 0.048, respectively.
As to `CO/N=C(\C(=O)N[C@@H]1C(=O)N2C(C(=O)OCOC(=O)C(C)(C)C)=C(/C=C\c3scnc3C)CS[C@H]12)c1csc(N)n1`, the cell viability worked out at 1.025 ± 0.0071 in assay [1], 0.985 ± 0.0042 in assay [2] and 0.901 ± 0.0071 in assay [3]. Moreover, the entries for the “TCF/Wnt firefly luciferase reporter signal” value in assay [4] and in assay [5] were 0.809 ± 0.029 and 0.854 ± 0.14, respectively.
In the same order, the values of `CCOc1ccc2nc(S(N)(=O)=O)sc2c1` are 0.972 ± 0.054, 0.896 ± 0.15, 0.961 ± 0.014, 0.704 ± 0.088 and 0.891 ± 0.091.
As to `NC1(C(=O)O)CCCC1`, the values for the cell viability in assay [1], in assay [2] and in assay [3] were 0.9495 ± 0.00071, 1.02 ± 0.035 and 0.9955 ± 0.0064, respectively. The “TCF/Wnt firefly luciferase reporter signal” value in assay [4] turned out to be 1.02 ± 0.081; in assay [5], 1.055 ± 0.0071.
Take `Cc1nc(C)c(Cl)c(O)c1Cl`: the figures for the cell viability in assay [1], in assay [2] and in assay [3] were 1.1 ± 0.099, 1.03 ± 0.11 and 1.004 ± 0.0085, respectively. Further, the “TCF/Wnt firefly luciferase reporter signal” value in assay [4] was 0.99 ± 0.029; in assay [5], 0.917 ± 0.059.
In the same order, the values of `O=c1c(-c2ccccc2)coc2cc(O)cc(O)c12` are 0.94 ± 0.11, 0.883 ± 0.027, 0.993 ± 0.053, 0.926 ± 0.097 and 1.04 ± 0.18.
For `CCOC(=O)[C@H](CCc1ccccc1)N[C@@H](C)C(=O)N1[C@H](C(=O)O)C[C@@H]2CCC[C@@H]21`, the cell viability in assay [1] came to 1.11 ± 0.17; in assay [2], 1.08 ± 0.014; in assay [3] it was 1.1 ± 0.042. The results for the “TCF/Wnt firefly luciferase reporter signal” value in assay [4] and in assay [5] were 1.06 ± 0.035 and 1.06 ± 0.1, respectively.
Regarding `COC(=O)C[C@H]1C(C)(C)C(=O)[C@@H]2CC3=C(CC[C@]4(C)C3=CC(=O)O[C@H]4c3ccoc3)[C@@]1(C)C2=O`, the cell viability in assay [1] stood at 0.96 ± 0.032; in assay [2] it was 0.979 ± 0.058; in assay [3], 0.944 ± 0.018. Moreover, the “TCF/Wnt firefly luciferase reporter signal” value in assay [4] turned out to be 0.782 ± 0.35; in assay [5] it was 0.954 ± 0.029.
The corresponding values for `c1ccc2c(CC3=NCCN3)cccc2c1` are 1.11 ± 0.035, 1.09 ± 0.028, 1.09 ± 0.035, 1.07 ± 0.12 and 0.984 ± 0.11.

The values are drawn from the supplement of paper PMC6522484.
